Source: the supplement of paper PMC7801607

How the values were obtained:
[1] = test system: CHO; assay: % viability of CHO cells (MTT); higher = less toxic; conditions: 48 h
How it was run: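 CHO cells were seeded at 10^6 cells/well in 200 µL and left overnight to attach. The medium was then replaced with fresh medium containing compound at 2 or 20 µM for 48 h. Survival was read colorimetrically with the tetrazolium (MTT) assay. Percent viability was expressed relative to untreated cells.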

[2] = test system: HepG2-A16-CD81; assay: % inhibition of HepG2 viability (CellTiter-Glo); higher = more toxic; conditions: 5 µM
[3] = test system: Plasmodium falciparum NF54 stage IV/V gametocytes; assay: % inhibition of gametocyte viability (PrestoBlue); higher = more inhibition; conditions: 48 h
How it was run: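 Stage IV/V NF54 gametocytes (2% gametocytaemia, 5% haematocrit, 100 µL/well) were exposed to compound at 1 or 5 µM. Incubation was 48 h at 37 °C, stationary and hypoxic, followed by 10 µL PrestoBlue for 2 h. Fluorescence at 612 nm was read on 70 µL of transferred supernatant. Percent inhibition of gametocyte viability was normalised to DMSO and kill controls from a single run.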

[4] = test system: Plasmodium falciparum NF54 asexual blood stage; assay: % inhibition of asexual blood stage proliferation (pLDH); higher = more inhibition; conditions: 72 h
How it was run: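 Plasmodium falciparum NF54 ring-stage cultures (1% haematocrit, 2% parasitaemia) were exposed to compound at 2 or 20 µM in 96-well plates. Incubation was 72 h at 37 °C under 4% CO2, 3% O2 and 93% N2. Survival was read colorimetrically at 620 nm with the parasite lactate dehydrogenase assay. Percent inhibition of asexual proliferation was normalised to DMSO and kill controls, and the screen was run on two separate occasions.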

[5] = test system: Plasmodium falciparum NF54 stage IV/V gametocytes; assay: % inhibition of gametocyte viability (ATP bioluminescence); higher = more inhibition; conditions: 24 h
How it was run: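 In 96-well plates, compound at 1 or 5 µM was added to 30,000 density-gradient-enriched stage IV/V NF54 gametocytes per well and incubated for 24 h at 37 °C. ATP readout used the Promega BacTiter Glo bioluminescence system. Percent inhibition of gametocyte viability comes from a single run, normalised to control wells.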

[6] = test system: Plasmodium falciparum NF54 stage IV/V gametocytes; assay: % inhibition of gametocyte viability (luciferase reporter); higher = more inhibition; conditions: 48 h
How it was run: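 Luminescence from 30 µL lysate combined with 30 µL Promega luciferin substrate was recorded on a GloMax-Multi+ reader using 10 s integration. The lysate came from stage IV/V NF54-Pfs16-GFP-Luc gametocytes (2% gametocytaemia, 2% haematocrit) held with compound at 1 or 5 µM for 48 h at 37 °C under stationary, hypoxic conditions. Percent inhibition was normalised against controls run once.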

[7] = test system: Plasmodium berghei ANKA liver stage in HepG2-A16-CD81; assay: % inhibition of liver stage parasite viability (luciferase); higher = more inhibition; conditions: 5 µM; 48 h
Protocol: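 Single-concentration screen of the MMV Pandemic Response Box. P. falciparum NF54 asexual blood stages: pLDH assay, 72 h at 37 °C, 2 and 20 µM, n=2. Stage IV/V gametocytes (NF54): luciferase reporter (NF54-Pfs16-GFP-Luc, 48 h), ATP bioluminescence (24 h) and PrestoBlue (48 h) at 1 and 5 µM, n=1. P. berghei liver stage (luciferase in HepG2-A16-CD81, 48 h post infection) at 5 µM, n=4. All normalised to DMSO and kill controls as % inhibition.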
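For % inhibition of HepG2 viability (CellTiter-Glo) in this document: HepG2-A16-CD81 hepatoma cells plated as in the liver-stage assay but without sporozoites, with DMSO wells as negative and 25 µM puromycin as positive control.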

SMILES | % viability of CHO cells ([1]; 2 µM) [%] | % viability of CHO cells ([1]; 20 µM) [%] | % inhibition of HepG2 viability [2] [%] | % inhibition of gametocyte viability ([3]; 1 µM) [%] | % inhibition of gametocyte viability ([3]; 5 µM) [%] | % inhibition of asexual blood stage proliferation ([4]; 2 µM) [%] | % inhibition of asexual blood stage proliferation ([4]; 20 µM) [%] | % inhibition of gametocyte viability ([5]; 1 µM) [%] | % inhibition of gametocyte viability ([5]; 5 µM) [%] | % inhibition of gametocyte viability ([6]; 1 µM) [%] | % inhibition of gametocyte viability ([6]; 5 µM) [%] | % inhibition of liver stage parasite viability [7] [%]
CSc1ccc2c(c1)C(N1CCN(C)CC1)Cc1ccccc1S2 (stereo not drawn) | 90.7 | 137 | -7.96 | < 0 | < 0 | 26.2 | 73.7 | 20.9 | 44.2 | 1.22 | 4.12 | 23
Nc1nc(O)c2ncn(COC(CO)CO)c2n1 | 83.5 | 59.2 | 3.01 | < 0 | < 0 | 6.2 | 41.8 | < 0 | 0.568 | 7.58 | < 0 | 7.49
O=C(NCc1ncc(C(F)(F)F)cc1Cl)c1c(Cl)cccc1Cl | 91.7 | 72.6 | 2.83 | < 0 | 3.98 | 18.8 | 1.98 | < 0 | < 0 | < 0 | < 0 | 34.7
Nc1nnc(-c2ccc(Cl)cc2)s1 | 84.5 | 88.7 | -0.915 | 5.08 | < 0 | 13.1 | 23.9 | < 0 | < 0 | < 0 | < 0 | 26.2
Cc1nc(N(C)C(=O)Cc2ccc(-c3ccccn3)cc2)sc1S(N)(=O)=O | 85.2 | 59.1 | -0.405 | 20.7 | 39.1 | -8.1 | -31.8 | 4.11 | < 0 | 17.6 | < 0 | 24.8
CCc1ccccc1OCCN1CCCCCC1 | 96.9 | 109 | 14 | 15.5 | 15.2 | 10.6 | 87.1 | 6.82 | < 0 | < 0 | 2.04 | 17.2
O=C(CP(=O)(O)O)NCCc1cccc(Oc2ccccc2)c1 | 108 | 84.2 | 0.91 | 16.8 | 19.8 | 30.7 | 29.5 | 2.33 | < 0 | < 0 | < 0 | 27.3
CCC(C)NCC(O)Cn1c2ccc(Cl)cc2c2cc(Cl)ccc21 (stereo not drawn) | 112 | 1.87 | 1.41 | 33.3 | 87.6 | 68.7 | 81.8 | 6.9 | 68.2 | < 0 | 91 | -2.71
O=S(=O)(Nc1ccccc1)c1ccc(NC(=S)Nc2ccccc2)cc1 | 84.1 | 81.9 | -1.98 | 7.06 | 6.95 | 43.6 | 45.2 | < 0 | < 0 | < 0 | < 0 | 25.7
CC(C)Cn1c(=O)n(C)c(=O)c2c(-c3cncn3C)n(Cc3cccc4ccccc34)nc21 | 92.4 | 102 | 8.23 | 3.5 | 22.5 | 85.2 | 118 | < 0 | < 0 | 11.4 | < 0 | -8.38
CC(C)/N=c1\cc2n(-c3ccc(Cl)cc3)c3ccccc3nc-2cc1Nc1ccc(Cl)cc1 | 96.5 | 98.2 | 18.3 | < 0 | < 0 | 82.2 | 88.9 | < 0 | < 0 | < 0 | 16 | 59.4
NCC(=O)Nc1ccc(-n2nc(C(F)(F)F)cc2-c2ccc3c(ccc4ccccc43)c2)cc1 | 124 | 64.1 | 9.92 | 22.9 | 12.6 | 1.4 | 67.6 | 31 | 93.6 | < 0 | < 0 | 20.2
O=c1ccc2ncc(=O)n3c2n1CC3CN1CCC(NCc2cc3c(cn2)OCCC3)CC1 (stereo not drawn) | 124 | 97.3 | 6.64 | < 0 | 28.4 | 12.5 | 40.4 | 0.762 | < 0 | < 0 | < 0 | 23.7
CC(N)C(=O)NC(CCCCN)C(=O)NC(CCCNC(=N)N)C(=O)NC(Cc1c[nH]cn1)C(=O)NC(Cc1c[nH]cn1)C(=O)NCC(=O)NC(Cc1ccc(O)cc1)C(=O)NC(CCCCN)C(=O)NC(CCCNC(=N)N)C(=O)NC(CCCCN)C(=O)NC(Cc1ccccc1)C(=O)NC(Cc1c[nH]cn1)C(N)=O (stereo not drawn) | 105 | 102 | -0.769 | < 0 | 14.3 | 10.1 | 17.2 | < 0 | < 0 | < 0 | < 0 | 26.4
Nc1nc(-c2ccccc2)nc2c1ncn2[C@@H]1O[C@H](COS(=O)(=O)NC(=O)c2ccccc2O)[C@@H](O)[C@H]1O | 102 | 129 | 3.69 | 16.3 | 11 | 19.4 | 71.1 | < 0 | < 0 | < 0 | < 0 | 2.37
COc1ccc2c(c1)cc(CNC(=O)c1cc3ccccc3o1)n2CC(=O)O | 90.6 | 111 | 3.58 | < 0 | 26 | -3.06 | 7.62 | 1.71 | < 0 | < 0 | < 0 | 24.3
O=C(O)C(Cc1c[nH]c2ccccc12)N1C(=O)c2ccccc2C1=O (stereo not drawn) | 89.9 | 92 | -0.93 | < 0 | < 0 | 33.4 | 72.4 | 8.39 | < 0 | 13 | 22.9 | 21.1

SMILES | % viability of CHO cells ([1]; 2 µM) [%] | % viability of CHO cells ([1]; 20 µM) [%] | % inhibition of HepG2 viability [2] [%] | % inhibition of gametocyte viability ([3]; 1 µM) [%] | % inhibition of gametocyte viability ([3]; 5 µM) [%] | % inhibition of asexual blood stage proliferation ([4]; 2 µM) [%] | % inhibition of asexual blood stage proliferation ([4]; 20 µM) [%] | % inhibition of gametocyte viability ([5]; 1 µM) [%] | % inhibition of gametocyte viability ([5]; 5 µM) [%] | % inhibition of gametocyte viability ([6]; 1 µM) [%] | % inhibition of gametocyte viability ([6]; 5 µM) [%] | % inhibition of liver stage parasite viability [7] [%]
CC(=O)N1c2ccccc2NC2=C(C(=O)CC(C)(C)C2)C1c1ccc(OCc2ccccc2)cc1 (stereo not drawn) | 119 | 85.5 | -5.09 | 27.1 | 24.2 | -13.1 | 76.9 | 1.11 | 3.14 | 9.92 | < 0 | 27.4
CC(C)(C)c1cccc(-c2nc3cc(C(=N)N)ccc3[nH]2)c1O | 98.4 | 106 | -1.3 | < 0 | 41.8 | 21.4 | 79.9 | 0.668 | 3.93 | < 0 | 14.8 | 26.2
O=C(Nc1ccc(N2CCN(C(=O)c3ccccc3)CC2)cc1)c1ccc2c(c1)OCO2 | 114 | 113 | 38.8 | 5.65 | < 0 | 62.9 | 44.8 | 0.482 | < 0 | 9.21 | < 0 | 33.5
CN(C)c1[nH]c(=O)ncc1F | 111 | 104 | 11.9 | < 0 | < 0 | -4.48 | 8.8 | 2.44 | < 0 | < 0 | < 0 | 26.1
CC1=C(/C=C/C(C)=C/C=C/C(C)=C/C(=O)Nc2ccc(O)cc2)C(C)(C)CCC1 | 118 | 102 | 4.42 | < 0 | < 0 | 33.3 | 90 | < 0 | < 0 | < 0 | < 0 | 13.4
COc1ccc(C[C@@H](C)[C@@H](C)Cc2ccc(OC)c(OC)c2)cc1OC | 81.9 | 77.7 | 5.15 | 10.5 | 23.6 | 13.7 | 63 | < 0 | < 0 | < 0 | < 0 | 4.88
Cc1ccccc1NC(=O)Nc1cccc([N+](=O)[O-])c1 | 121 | 111 | 8.58 | < 0 | 2.93 | 3.72 | 73.7 | 6.45 | < 0 | 3.59 | < 0 | 6.73
Nc1nc(O)c2ncn(COCCO)c2n1 | 98.5 | 121 | 1.64 | < 0 | 15.7 | 21.3 | 31.7 | < 0 | < 0 | < 0 | < 0 | 26.7
CCNC(=O)Nc1cc(-c2ccccc2)c(-c2cncc(C(=O)O)c2)cn1 | 109 | 94 | -1.59 | 19.7 | 30.2 | -11.2 | -0.305 | < 0 | < 0 | < 0 | < 0 | 41.3
CC[C@@H]1C(=O)OC[C@@H]1Cc1cncn1C | 111 | 110 | -1.73 | < 0 | < 0 | 5.57 | 14.4 | < 0 | < 0 | < 0 | 10.7 | -7.29
CCC[C@H](NC(=O)[C@@H]1[C@H]2CCC[C@H]2CN1C(=O)[C@@H](NC(=O)[C@@H](NC(=O)c1cnccn1)C1CCCCC1)C(C)(C)C)C(=O)C(=O)NC1CC1 | 94.8 | 100 | -4.56 | < 0 | 7.89 | 49.1 | 57 | 6.88 | 10.7 | 3.5 | < 0 | 6.72
O=C(O)c1sccc1S(=O)(=O)n1ccc2cc(Br)ccc21 | 93.4 | 97.8 | -1.44 | 12.3 | 30.7 | 49.8 | 84.9 | < 0 | < 0 | < 0 | < 0 | 8.54
CCCCc1ccc(S(=O)(=O)Nc2cc(C)on2)cc1 | 106 | 124 | 15.2 | 18 | 10.4 | 84.8 | 64.2 | 2.13 | < 0 | < 0 | < 0 | 40.7
NC(=O)c1ccccc1NC(=O)c1ccc(C(=O)Nc2ccccc2C(N)=O)cc1 | 87.5 | 120 | 0.348 | < 0 | < 0 | 5.85 | 13.6 | < 0 | < 0 | < 0 | 0.0831 | 42
CO/N=C(\C(=O)N[C@@H]1C(=O)N2C(C(=O)OCOC(=O)C(C)(C)C)=C(/C=C\c3scnc3C)CS[C@H]12)c1csc(N)n1 | 146 | 60.3 | -3.45 | < 0 | 1.37 | 7.74 | 37.7 | 0.449 | 5.98 | < 0 | 22.6 | 34
CC(C)(C)c1cc(CCC(=O)N2CCC2)cc(C(C)(C)C)c1O | 94.2 | 74.4 | 0.292 | < 0 | < 0 | 4.95 | 69.6 | < 0 | < 0 | < 0 | < 0 | 21.9
[N-]=[N+]=N[C@H]1C[C@H](n2ccc(=O)[nH]c2=O)O[C@@H]1CO | 109 | 102 | -1.43 | 6.88 | 16.8 | -15.7 | 43.2 | 3 | < 0 | 11.1 | < 0 | -3.95
